High-throughput results (PubChem)
Compounds with a hit are over-represented: about 21% of the library has one in this group of screens.
Sm TGR inh – inhibitors of Schistosoma mansoni thioredoxin glutathione reductase. Potency, µM (highest dose often 114 µM), usual class: inhibitors. 3% of 360,000 active. purified TGR, DTNB reduction, TNB absorbance 405 nm. Q962Y6; note: nearly all actives have a fitted effect of over 60% in size
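Kinetic colorimetric format: TGR-catalysed, NADPH-driven DTNB reduction monitored via TNB absorbance. Enzyme dispensed at 20 nM; compound exposure 15 min at room temperature before reaction start.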
NS1 inh – blocks influenza NS1 protein function | Potency, µM (series often up to 46.1 µM) | 0.4% of 270,000 active; calls by dose curve; note: actives are rising curves; nearly all actives have a fitted effect of over 50% in size
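In this qHTS, NS1 from influenza A is expressed in budding yeast, where it slows growth. Cells are switched from glucose to 2% galactose medium (pH 6.0, -URA), treated with compound, and growth recovery is read at OD600.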
CHX counter – counter-screen for Shiga toxin inhibitors: cycloheximide protein synthesis inhibition; cell reporter, cycloheximide protein synthesis inhibition counterscreen; max response, %; 12% of 300,000 active; AID 2314; in the data active = max response mostly above about 13%, no sharp cut-off; inactive = mostly below about 14%; note: read at 38.3 µM for the half of the compounds with a filed dose
Pf growth 96h – P. falciparum growth inhibition at 96 hours | AID 504834 | P. falciparum luciferase reporter growth, 96 h | Potency, µM (series often up to 28.7 µM), most hits filed as inhibitors | 6.9% of 320,000 active
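Delayed-death screen, second-generation endpoint: infected erythrocytes, 2% hematocrit, 0.05% parasitemia final; 96 hours at 37 C, 5% CO2; luciferase detection reagent; luminescence decrease equals reduced growth.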
Pf growth 48h – inhibits P. falciparum growth in the first generation, 48 h. P. falciparum luciferase growth in erythrocytes, 48 h. Potency, µM (series often up to 28.7 µM), actives largely listed as inhibitors. 5.9% of 310,000 active. AID 504832
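First compound was added to culture medium, then infected red cells at 0.1% parasitemia and 2% hematocrit (final). After incubation at 37 C under 5% CO2, luciferase detection reagent was dispensed and light output recorded.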
Shiga toxin inh – blocks Shiga toxin action in Vero cells | Vero cells, Shiga toxin protein synthesis inhibition reporter | inhibition, % at 38.7 µM | 9.2% of 290,000 active | AID 2315; in the data active = inhibition mostly above about 28%, no sharp cut-off; inactive = mostly below about 43%
A number is an active result; – = inactive; ? = inconclusive; · = no result shown; + = active, no number; ! = not active in a repeat. Unless noted, calls come from the whole dose curve; as a rule, active = well fitted curve in the direction sought with a large enough effect; inconclusive = small, poorly fitted or top-dose-only effect, or another doubt; inactive = no such curve, though single readings can be large; an effect the other way counts as inactive or inconclusive.

SMILES	Sm TGR inh	NS1 inh	CHX counter	Pf growth 96h	Pf growth 48h	Shiga toxin inh
CCOC(=O)c1sc(=NC(=O)c2ccc(S(=O)(=O)N3CCOCC3)cc2)n(C)c1C	·	–	·	·	·	·
Cc1ccnc(NC(c2cc(C)ccc2O)c2ccc3cccnc3c2O)c1 (stereo not drawn)	0.355µM	·	·	·	·	·
O=C1/C(=C/c2cccnc2)CCc2c1[nH]c1ccccc21	–	–	47.7	?	–	67.9
O=C(CCc1nnc(Cc2ccc(-c3ccccc3)cc2)o1)NCC1CC1	–	–	–	–	–	–
COc1ccc(Cn2c(=O)[nH]c3cc(C(=O)N4CCN(c5ccccc5OC)CC4)ccc3c2=O)cc1	–	–	–	–	3.29µM	–
COC(=O)c1c(SC)nc2ccccc2c1OCc1ccc(C)cc1	–	·	·	·	·	·
CC(=O)Nc1ccc(OCC(O)Cn2ccnc2)cc1 (stereo not drawn)	–	–	35.3	–	–	78.0
O=C(c1ccc(Br)cc1)C(CN1CCOCC1)c1ccccc1 (stereo not drawn)	3.5µM	–	–	?	–	–
CC(=O)c1ccc(Oc2cc(-c3ccccc3)nc(-c3ccccc3)n2)cc1	–	–	–	?	?	–
O=c1[nH]cc(CS(=O)(=O)Cc2c[nH]c(=O)[nH]c2=O)c(=O)[nH]1	·	–	·	·	·	·
CC(C)C(=O)Nc1cccc(-c2cnc3ccccc3n2)c1	–	–	21	–	·	–
CN1[C@@H]2CC[C@H]1CC(OC(=O)C1C=Nc3ccccc31)C2 (stereo partly drawn)	–	–	–	13µM	?	–
COc1cccc(NC(=S)N(CCc2c(C)[nH]c3ccc(C)cc23)Cc2cccs2)c1	–	?	–	?	?	–
O=C(COc1ccccc1F)N1CCc2ccccc2C1	–	–	–	–	–	–
CC1C2CCC3C4CC=C5CC(N(C)C)CC[C@@]5(C)C4CC[C@@]32CN1C (stereo partly drawn)	·	·	·	?	15.1µM	·
O=Cc1ccc(Oc2cc(-c3ccccc3)nc(-c3ccccc3)n2)cc1	–	–	–	13µM	–	–
COC(=O)c1c(C)[nH]c(C(=O)C(C)OC(=O)c2c(C)noc2C)c1C (stereo not drawn)	–	·	·	4.1µM	?	·
COc1ccc(/C(O)=C2\C(=O)C(=O)N(c3cc(C)on3)C2c2ccc(OC)c(OC)c2)cc1OC (stereo not drawn)	–	–	–	?	–	–
Cc1c(C(=O)NCc2ccccc2F)oc2ccccc12	–	–	–	?	–	–
COCCNC(=S)N(CCc1c(C)[nH]c2ccc(C)cc12)Cc1cc(OC)c(OC)c(OC)c1	–	–	–	9.28µM	?	–
NC(=O)c1ccc(NC(=O)CCC(=O)N2CCN(S(=O)(=O)c3ccc(Cl)cc3)CC2)cc1	–	–	–	?	?	–
CC(C)C(OC(=O)c1nsc(Cl)c1Cl)C(=O)NCc1ccccc1 (stereo not drawn)	–	–	–	–	–	–
Cc1ccc(Sc2c([N+](=O)[O-])c(=O)n(C)c3ccccc23)cc1	2µM	–	10.2	–	?	–
O=C(CP(=O)(c1ccccc1)c1ccccc1)Nc1cccc(CP(=O)(c2ccccc2)c2ccccc2)c1	–	–	–	7.4µM	?	–
Cc1cc(C)c(C(=O)COC(=O)CCn2c(C)csc2=O)cc1C	?	·	·	–	–	·
SMILES	Sm TGR inh	NS1 inh	CHX counter	Pf growth 96h	Pf growth 48h	Shiga toxin inh
CNC(=S)Nc1cccc(-c2cnc3ccccc3n2)c1	11µM	–	26	–	–	58
Cc1cccc(Oc2ccc(N)cc2)c1	–	–	31	–	·	–
Cc1ccc(C(=O)Nc2cnc3ccccc3c2)cc1	–	–	–	–	·	–
CCn1c(CNC(=O)c2ccccc2Br)nnc1SCC(=O)NC1=NCCS1	–	–	–	–	–	–
Cc1cc(C)c(/C=C/c2onc(C)c2S(=O)(=O)N2CCC(C(=O)NCCc3ccccc3)CC2)c(C)c1	–	·	·	·	·	·
COc1ccc(-c2c(C(C)=O)c(C)n(C)c2C)cc1	–	–	–	12µM	–	–
Cc1cc(C(=O)COC(=O)C2=COCCO2)c(C)n1-c1cccc(F)c1	–	·	·	–	–	·
O=C(C[N+]12CCC(CC1)C(C(O)(c1ccccc1)c1ccccc1)C2)c1ccc(Br)cc1 (stereo not drawn)	–	–	–	8.28µM	?	–
Clc1ccc2c(N3CCC(CCC4CCN(c5ncnc6cc(Cl)ccc56)CC4)CC3)ncnc2c1	·	–	·	·	·	·
CC1C/C(=C\c2cccnc2)C(=O)/C(=C/c2cccnc2)C1 (stereo not drawn)	?	–	–	–	3.7µM	–
CCOc1ccc(N2C(=O)CC(=O)NC2=O)cc1	?	–	–	10.4µM	–	·
OC(c1ccccc1)(c1ccccc1)C1CN2CCC1CC2 (stereo not drawn)	–	–	–	12µM!	?	–
O=C(O)c1cc(N=Nc2ccc(-c3ccc(N=Nc4ccc(O)c(C(=O)O)c4)cc3)cc2)ccc1O	·	·	–	·	·	26.4
CCC(CC)c1nn2c(=O)cc(COc3ccc(NC(=O)c4ccccc4Cl)cc3)nc2s1	–	·	·	·	·	·
Cc1nc2cc(C(F)(F)F)ccc2n1C1CCN(C(=O)N2CCOCC2)CC1	–	–	–	?	–	–
CCCCc1nn2c(=O)cc(COC(=O)COc3ccc(C)cc3)nc2s1	–	·	·	·	·	·
Cc1cccc2cc(C(c3nnnn3C(C)(C)C)N(Cc3ccco3)CC3CCCO3)c(=O)[nH]c12 (stereo not drawn)	–	–	–	?	11.7µM	–
CCN(CC)c1ccc(CN(C(=O)c2cc(=O)c3ccccc3o2)C2CCS(=O)(=O)C2)cc1 (stereo not drawn)	–	·	·	·	·	·
CCOCCCNC(=O)c1ccc2c(=O)n(CCc3ccccc3)c(=O)[nH]c2c1	–	·	·	·	·	·
CCn1cc(CN2CCN(CCC(C)C)C(CCO)C2)c2ccccc21 (stereo not drawn)	–	–	–	–	?	–
COc1ccccc1C(=O)Nc1ccccc1OCc1cc(=O)n2c(C)csc2n1	–	·	·	·	·	·
COc1cc([C@@H]2CC=C(C(=O)O)[C@H](c3ccc(F)cc3)N2S(=O)(=O)c2ccc(C)cc2)cc(OC)c1OC	–	·	·	1.9µM	3.3µM	·
N#Cc1c(NC(=O)c2cccc(S(=O)(=O)Nc3ccc(C(=O)O)cc3)c2)sc2c1CCCC2	–	?	–	–	–	–
Cc1ccc(NC(=O)Cn2c(=O)n(Cc3nc(C)no3)c(=O)c3cc4c(cc32)OCO4)c(C)c1	–	·	·	·	·	·
O=C(c1nc2ccccc2[nH]1)c1ccccc1[N+](=O)[O-]	–	–	32.1	–	–	72.8
O=C1[C@@H]2[C@@H]3C[C@@H]([C@H]4ON=C(c5ccc(Cl)cc5Cl)[C@@H]34)[C@@H]2C(=O)N1C1CCCCC1	–	–	30.9	?	–	–
COc1cc2nc(NCc3ccccc3Cl)n3nc(-c4cccnc4)nc3c2cc1OC	–	·	·	·	·	·
Cc1csc(SCC(=O)Nc2sccc2C(N)=O)n1	–	·	36.3	–	–	67.9
Cc1ccc(N2CC(NC(=O)C3CCCC3)CC2=O)cc1C (stereo not drawn)	–	·	·	·	·	·
Cc1cc(C(=O)CSc2nncs2)c(C)n1-c1ccc2c(c1)OCO2	–	–	26	·	?	62
